Source: PubChem
Hits are enriched below; roughly 9.2% of the tested compounds scored in any of these assays.
Rab9 prom act: qHTS Assay for Rab9 Promoter Activators; Huh7 Rab9 promoter-luciferase reporter, luminescence, 24 h; Potency, µM (highest dose often 9.22 µM), actives largely listed as activators; actives 2.8% (n = 320,000); AID 485297, 2010; also: nearly all actives have a fitted effect of over 60% in size
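Huh7 cells stably carrying Rab9 promoter–luciferase reporter, plated 1500 cells/well, compound added after 2 h and incubated 24 h at 37 °C; luciferase luminescence then read after 10 min with detection reagent.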
SMN2 splice up: qHTS Assay for Enhancers of SMN2 Splice Variant Expression; HEK293 SMN2-luciferase splicing reporter, luminescence, 30-36 h; Potency, µM (titrated, usually from 46.1 µM), hits mostly activators; actives 2.8% (n = 210,000); AID 1458, 2008; also: nearly all actives have a fitted effect of over 55% in size
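HEK293 cells carry an SMN2 […]–luciferase reporter in which exon 7 inclusion puts luciferase in frame. Cells were plated 10-12 h before compound addition, then incubated 30-36 h at 37C. ONE-Glo luminescence was read; sodium butyrate at 4.5 mM final served as control.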
FLuc counter: qHTS profiling assay for firefly luciferase inhibitor/activator using purifed enzyme and Km concentrations of substrates (counterscreen for miR-21 project) | AID 588342, 2011 | actives 6.9% (n = 360,000) | purified FLuc, Km substrates, luminescence inhibition | Luciferin 4-monooxygenase (Photinus pyralis), P08659 | Potency, µM (series often up to 57.5 µM), most hits filed as inhibitors; also: nearly all actives have a fitted effect of over 55% in size
Target sequence (P08659 whole entry, looked up): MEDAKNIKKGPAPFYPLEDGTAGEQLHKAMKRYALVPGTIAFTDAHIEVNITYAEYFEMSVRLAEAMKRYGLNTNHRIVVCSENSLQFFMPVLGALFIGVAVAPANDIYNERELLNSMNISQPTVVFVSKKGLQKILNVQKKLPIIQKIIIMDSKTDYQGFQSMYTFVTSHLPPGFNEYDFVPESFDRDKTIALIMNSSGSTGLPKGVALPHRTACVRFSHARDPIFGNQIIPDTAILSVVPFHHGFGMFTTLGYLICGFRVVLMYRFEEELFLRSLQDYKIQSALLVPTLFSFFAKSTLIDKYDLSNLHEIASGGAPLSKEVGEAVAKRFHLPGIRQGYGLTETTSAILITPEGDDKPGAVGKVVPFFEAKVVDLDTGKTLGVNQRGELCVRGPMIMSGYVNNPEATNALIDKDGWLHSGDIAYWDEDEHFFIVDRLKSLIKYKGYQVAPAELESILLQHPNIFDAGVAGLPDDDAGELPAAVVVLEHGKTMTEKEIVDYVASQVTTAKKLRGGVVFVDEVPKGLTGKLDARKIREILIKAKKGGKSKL
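Purified P. pyralis luciferase (10nM final) with 10uM D-luciferin and 10uM ATP (Km levels) in 50mM Tris acetate pH 7.5, 10mM Mg acetate, 0.01% Tween-20, 0.05% BSA; qHTS 6-point titration, ~60 µM downward; luminescence read.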
ELG1 DNA repair: qHTS screen for small molecules that inhibit ELG1-dependent DNA repair in human embryonic kidney (HEK293T) cells expressing luciferase-tagged ELG1; HEK293T ELG1-luciferase reporter, luminescence, 16 h; DNA damage induced by 5-fluorouridine; Potency, µM (highest dose often 46.1 µM), most hits filed as inhibitors; actives 2.3% (n = 330,000); also: nearly all actives have a fitted effect of over 55% in size
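In this reporter screen, reduction of luminescence relative to DMSO vehicle indicated activity. Compounds and 5-fluorouridine were added together to 2,000 cells per well, incubated for 16 hr at 37 °C, then developed with ONE-Glo.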
NPC1 prom act: qHTS Assay for NPC1 Promoter Activators | Huh7 NPC1 promoter luciferase reporter, 24 h | Potency, µM (doses to about 9.22 µM), most hits filed as activators | actives 2.4% (n = 320,000); also: nearly all actives have a fitted effect of over 60% in size
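NPC1 promoter–luciferase Huh7 cells; 24 h compound; luminescence.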
ELG1 genotox: qHTS screen for small molecules that induce genotoxicity in human embryonic kidney (HEK293T) cells expressing luciferase-tagged ELG1; actives 1.3% (n = 330,000); AID 504466, 2011; HEK293T ELG1-luciferase reporter, luminescence, 16 h; Potency, µM (highest dose often 46 µM), usual class: activators; also: nearly all actives have a fitted effect of over 60% in size
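Genotoxicity was scored as increased ELG1-luciferase reporter signal, measured by ONE-Glo luminescence (30 min, room temperature). Compound or vehicle exposure of the HEK293T reporter cells lasted 16 hr at 37°C.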
Numbers stand for hits; [ ] = another dose, or the depositor's remark. Calls follow the shape of the dose curve; as a rule, active = well fitted curve in the direction sought with a large enough effect; inconclusive = small, poorly fitted or top-dose-only effect, or another doubt; inactive = no such curve, though single readings can be large; an effect the other way counts as inactive or inconclusive.

`COc1ccccc1OCCn1cc(/C=N/NC(=O)c2ccncc2)c2ccccc21` gave Rab9 prom act inactive, FLuc counter inconclusive, ELG1 DNA repair inactive, NPC1 prom act inactive and ELG1 genotox inactive.
O=C(CSc1cn(CC(=O)N2CCCCCC2)c2ccccc12)Nc1ccccc1F was read as FLuc counter inactive.
O=C(Nc1cccc([N+](=O)[O-])c1)NC1CCCCCCC1 was read as Rab9 prom act 2.51µM, FLuc counter 12µM, ELG1 DNA repair inconclusive, NPC1 prom act 2.82µM and ELG1 genotox inactive.
For COc1ccc(C(CNC(=O)c2cccc(NS(=O)(=O)c3ccc(Br)cc3)c2)N(C)C)cc1 (stereo not given) the results were Rab9 prom act inactive, FLuc counter inactive, ELG1 DNA repair inactive, NPC1 prom act inactive and ELG1 genotox inactive.
COC(=O)c1ccccc1NC(=O)NCCc1ccccc1OC was read as Rab9 prom act 4µM, SMN2 splice up 13µM, FLuc counter inconclusive, ELG1 DNA repair inconclusive, NPC1 prom act 3.5µM and ELG1 genotox inactive.
For Cc1c(C(=O)Nc2ccccc2Br)oc2ccc(S(=O)(=O)N3CCOCC3)cc12 the results were FLuc counter inactive.
Screening C/C(=N\Nc1cccc2cccnc12)c1ccc(C)cc1 returned Rab9 prom act inconclusive, SMN2 splice up 16µM, FLuc counter 2.7µM, ELG1 DNA repair inconclusive, NPC1 prom act inconclusive and ELG1 genotox inconclusive.
Screening COc1ccc(NC(=O)c2ccc3c(c2)nnn3C2CCCC2)cc1Cl returned FLuc counter inactive.
`CCOc1ccc(OCc2ccc(C(=O)N3N=C(C(F)F)CC3(O)C(F)F)o2)cc1` (stereo not given) gave Rab9 prom act 3.98µM, SMN2 splice up inconclusive, FLuc counter inactive, ELG1 DNA repair inactive, NPC1 prom act inactive and ELG1 genotox inactive.
`FC(F)(F)c1cccc(-c2nc3nc(Cl)c(Cl)nc3[nH]2)c1` gave Rab9 prom act inconclusive, SMN2 splice up inactive[9.22 µM], FLuc counter 4.3µM, ELG1 DNA repair inconclusive, NPC1 prom act inconclusive and ELG1 genotox inactive.
Cc1csc(NC(=O)c2cc3c(C)nn(Cc4ccccc4Cl)c3s2)n1 was read as Rab9 prom act inactive, SMN2 splice up inactive, FLuc counter 11µM, ELG1 DNA repair inconclusive, NPC1 prom act inactive and ELG1 genotox inactive.
For O=C(COC(=O)CNC(=O)C1CCCCC1)Nc1ccc(Cl)cc1F the results were Rab9 prom act inactive, SMN2 splice up inactive, FLuc counter inactive, ELG1 DNA repair inactive, NPC1 prom act inactive and ELG1 genotox inactive.
Cc1ccc(C)c(OCCC(=O)OCC(=O)NC2CCCC2)c1 was read as Rab9 prom act inactive, FLuc counter inactive, ELG1 DNA repair inactive, NPC1 prom act inactive and ELG1 genotox inactive.
For CCOc1ccc(NC(=O)Nc2ccc3nsnc3c2)cc1 the results were Rab9 prom act inactive, SMN2 splice up inactive, FLuc counter inconclusive, ELG1 DNA repair inconclusive, NPC1 prom act inactive and ELG1 genotox inactive.
Screening CCOC(=O)C1=C(CN2CCN(c3ccccc3)CC2)NC(=O)NC1c1ccc(C)cc1 (stereo not given) returned SMN2 splice up inactive and FLuc counter inactive.
`CC(C)C(=O)N1CCN(c2ccc(NC(=O)c3ccc([N+](=O)[O-])o3)cc2Cl)CC1` gave Rab9 prom act inactive, SMN2 splice up inactive, FLuc counter inactive, ELG1 DNA repair inactive, NPC1 prom act inactive and ELG1 genotox inactive.
COCCn1c(SCC(=O)NC2CCCC2)nnc1-c1ccco1 was read as Rab9 prom act inactive, FLuc counter inactive, ELG1 DNA repair inactive, NPC1 prom act inactive and ELG1 genotox inactive.
For C/C=C/c1ccc(OCCOc2cc(C=O)ccc2OC)c(OC)c1 the results were Rab9 prom act inactive, SMN2 splice up 15.8µM, FLuc counter 13.5µM, ELG1 DNA repair inconclusive, NPC1 prom act inactive and ELG1 genotox inactive.
Screening COCC(C)NC(=O)C(C)Oc1ccccc1 (stereo not given) returned Rab9 prom act inactive, SMN2 splice up inactive, FLuc counter inactive, ELG1 DNA repair inactive, NPC1 prom act inactive and ELG1 genotox inactive.
COc1ccc2c(c1)c(CC(=O)Nc1ccc(C(C)=O)cc1)c(C)n2C(=O)c1ccc(Cl)cc1 was read as Rab9 prom act inactive, SMN2 splice up inactive, FLuc counter inactive, ELG1 DNA repair 12µM, NPC1 prom act inactive and ELG1 genotox inactive.
Screening Cc1ccc(-n2nc(C)c3c(C)cc(=O)n(CC(=O)NC(C)C)c32)cc1 returned FLuc counter inactive.
For COc1ccccc1C(=O)Nc1nnc(-c2ccc(F)cc2)s1 the results were Rab9 prom act 4.5µM, FLuc counter 4.8µM, ELG1 DNA repair inconclusive, NPC1 prom act 3.2µM and ELG1 genotox inactive.
For CC1=N[C@@](C)(COC(=O)[C@]2(C)N[C@](C)(CO)CO2)COC1=O the results were SMN2 splice up inactive[9.22 µM].
`c1ccc(-c2ccccc2-c2nc(-c3cccnc3)no2)cc1` gave Rab9 prom act inactive, SMN2 splice up inactive, FLuc counter inactive[2.3 µM], ELG1 DNA repair inactive, NPC1 prom act inactive and ELG1 genotox inactive.
Cc1ccc(/C=c2\sc3n(c2=O)CN(c2ccc(Br)cc2)CN=3)o1 was read as Rab9 prom act inactive, SMN2 splice up inactive, FLuc counter inconclusive, ELG1 DNA repair inactive, NPC1 prom act inactive and ELG1 genotox inactive.
Screening COc1ccc(N2Cc3ccccc3C2=O)cc1 returned Rab9 prom act 0.501µM, FLuc counter 3.38µM, ELG1 DNA repair inconclusive, NPC1 prom act inconclusive and ELG1 genotox 1.83µM.
Screening Cc1ccc(-c2csc(NC(=O)CSc3nc4ccccc4c(=O)n3CCCN(C)C)n2)cc1 returned Rab9 prom act inactive, SMN2 splice up inactive, FLuc counter inactive, ELG1 DNA repair inconclusive, NPC1 prom act inactive and ELG1 genotox inconclusive.
Cc1ccc(C(=O)O/N=C2\CCCc3ccccc32)cc1 was read as Rab9 prom act inactive, SMN2 splice up inactive, FLuc counter 0.17µM, ELG1 DNA repair inactive, NPC1 prom act inactive and ELG1 genotox inactive.
COc1cccc(NC(=O)c2c(C)nn(-c3ccccc3)c2Cl)c1 was read as Rab9 prom act inconclusive, FLuc counter 17µM, ELG1 DNA repair inconclusive, NPC1 prom act inactive and ELG1 genotox inactive.
